Assay [1] relates to Zika virus NS2B-NS3 protease (unlinked). Briefly: Optimization of GU AMC qHTS for Zika virus inhibitors: Unlinked NS2B-NS3 protease assay (AID 1347151). Note: potency is the fitted concentration of half-maximal effect; nearly all actives have a fitted effect of over 80% in size. As to conditions: recombinant ZIKV NS2B-NS3 protease, fluorogenic AMC substrate. From the text:
Avindra Nath, Ph.D., National Institute of Neurological Disorders and Stroke (NINDS), Bethesda, MD
Radhakrishnan Padmanabhan, Ph.D., Georgetown University (GU), Washington D.C.
Zika Virus causes congenital defects, including microcephaly and is associated with Guillain-Barre syndrome, eningoencephalitis and myelitis in infected adult. […] Using a target-based approach, we hope to establish a screening paradigm to uncover novel, cell-active NS2B-NS3 protease (Zika Virus) specific inhibitors from NCATS' collection of small molecules using qHTS.
Early Translation Branch (ETB)
National Center for Advancing Translational Sciences (NCATS), Rockville, MD […]
Briefly, 3 microL of Zika virus unlinked NS2B-NS3 protease (25 nM for linked final concentration), in assay buffer (10 mM Tris-HCl pH 8.0 with 0.01% Tween 20) was dispensed into a 1,536-well solid-bottom black plate (Greiner Bio One, Monroe, NC). […] Plates were then read immediately on a ViewLux High-throughput CCD imager (PerkinElmer, Waltham, MA) equipped with standard UV fluorescence optics (340(30) nm excitation, 450(20) nm emission) then incubated (room temperature, protected from light) for 15 minutes (~20% conversion). The change in fluorescence intensity over the 15-minute reaction period was normalized against no-inhibitor and no-enzyme controls and the resulting percent inhibition data were fitted to a 4-parameter Hill equation. […]

For assay [2], the system named is Zika virus NS2B-NS3 protease (unlinked complex). Briefly: Primary screen GU Rhodamine qHTS for Zika virus inhibitors: Unlinked NS2B-NS3 protease assay (AID 1347159). For activity change, negative = inhibition: % is set by controls: 0 for no effect and ±100 for the full control effect. Note: nearly all actives have a fitted effect of over 60% in size. Note: potency is the fitted concentration of half-maximal effect. As to conditions: Recombinant ZIKV NS2B-NS3 protease, Rhodamine110 substrate fluorescence; series mostly up to 107 µM. The essentials:
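A qHTS format was used, with compound concentrations ranging up to 114 microM. Each compound was preincubated with 25 nM NS2B-NS3 protease, and the substrate was then added at 1.5 microM. Curves were fitted with a 4-parameter Hill model.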
A general note: qHTS replaces the single test concentration by a dilution series.

Assay [3] relates to Zika virus NS2B-NS3 protease (linked construct). The assay can be described thus: Primary screen NINDS Rhodamine qHTS for Zika virus inhibitors (AID 1347160). For activity change, negative = inhibition: % is set by controls: 0 for no effect and ±100 for the full control effect. Note: nearly all actives have a fitted effect of over 55% in size. The following applies: purified NS2B-NS3 protease, Rhodamine110 substrate fluorescence; series mostly up to 57.1 µM. The essentials:
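Kinetic fluorescence (Ex 480 nm, Em 540 nm) over 15 min with 1.5 microM Rhodamine110 peptide and 25 nM linked protease.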

Results filed as inconclusive are left out. Unmarked numbers belong to inactive results. Active and inactive are the calls of the source. Calls come from the whole dose curve; as a rule, active = well fitted inhibition curve with a large enough effect; inconclusive = small, poorly fitted or top-dose-only effect; inactive = no such curve, though single readings can be large or run the other way.

Consider 26 compounds from PubChem BioAssay (NCATS).

`CC(C)N=c1cc2n(-c3ccc(Cl)cc3)c3ccccc3nc-2cc1Nc1ccc(Cl)cc1`: the Potency in assay [1] is 0.607 µM (active).
As to `O=C(c1ccccn1)c1cnn2c(-c3ccncc3)ccnc12`, the Potency result in assay [2] and in assay [3] was “inactive” throughout.
As for `C=CC1(C)CC2=CCC3C(C)(C(=O)O)CCCC3(C)C2CC1OC(C)=O` (stereo not given), the Potency result in assay [2] and in assay [3] was “inactive” in each case.
As to `O=C(c1ccc(F)cc1)C1CCN(CCn2c(=O)nc3n(c2=O)CCCC3)CC1`, the Potency result in assay [2] and in assay [3] was “inactive” each time.
Take `CC1CCC2(NC1)OC1C(=O)C3C4CCC5CC(O[C@@H]6O[C@H](CO)[C@@H](O)[C@H](O)[C@H]6O[C@@H]6O[C@@H](C)[C@H](O)[C@@H](O)[C@H]6O)CCC5(C)C4CCC3(C)C1C2C` (stereo not given in full): the Potency entry in assay [2] and in assay [3] was “inactive” each time.
`CC(C)N(C[C@H]1O[C@@H](n2cnc3c(N)ncnc32)[C@H](O)[C@@H]1O)C1CC(CCc2nc3ccc(C(C)(C)C)cc3[nH]2)C1` (stereo not given in full): the Potency result in assay [2] and in assay [3] was “inactive” each time.
On to `CCOC(=O)c1ccnc(CNCC(=O)N(CC)CCN(C)C)c1`, for which the Potency result in assay [2] and in assay [3] was “inactive” each time.
For the compound `CC1(C)NC2N(C1=O)c1ccccc1C2(O)CC(C(=O)O)n1cnc2ccccc2c1=O` (stereo not given), the Potency result in assay [2] and in assay [3] was “inactive” each time.
For the compound `C=C1CC2(C(=O)O)CC1CCC2C1(C)CCCC2(C)C(=O)OC(O)C21` (stereo not given), the Potency result in assay [2] is “inactive”.
Take `C[C@]12CCC(=O)C=C1[C@@H](O)C[C@@H]1[C@@H]2[C@@H](O)C[C@@]2(C)[C@H]1CC[C@]2(O)C(=O)CO`: the Potency result in assay [2] and in assay [3] was “inactive” each time.
With `CC(=O)O[C@@H]1[C@H](O[C@@H]2O[C@H](CO)[C@@H](O)[C@H](O)[C@H]2O)[C@@H](O[C@@H]2O[C@@H](C)[C@H](O)[C@@H](O[C@@H]3O[C@H](CO)[C@@H](O)[C@H](O)[C@H]3O)[C@H]2O)[C@H](OC(=O)C23CCC4(C)C(=CCC5C6(C)CC(O)C(O[C@@H]7O[C@H](C(=O)O)[C@@H](O)[C@H](O)[C@H]7O)C(C)(C(=O)O)C6CCC54C)C2CC(C)(C)CC3O)O[C@@H]1C` (stereo not given in full), the activity change, negative = inhibition in assay [2] was 7.44% [at 19.1 µM]; in assay [3], 3.1% [at 10.7 µM].
In the case of `COc1cc(C[C@H]2COC(=O)[C@@H]2Cc2ccc(O)c(OC)c2)ccc1O`, the Potency in assay [2] is 35.5 µM (active).
As for `CCn1c2ccccc2c2cc(CNC)ccc21`, the Potency result in assay [2] and in assay [3] was “inactive” in each case.
As for `O=C(NCC(=O)N1CC[C@H](NC2CCC(O)(c3ccc(-c4ncccn4)cn3)CC2)C1)c1cccc(C(F)(F)F)c1` (stereo not given in full), the Potency entry in assay [2] and in assay [3] was “inactive” each time.
In the case of `CN1CC[C@@H](NC(=O)Nc2ccc(C#N)cc2)C[C@@H]1c1nc2ccccc2[nH]1`, the Potency result in assay [2] and in assay [3] was “inactive” each time.
Regarding `CC(C)(O)c1ccc2c(c1)C(=O)CC1[C@](C)(CO)CCC[C@]21C` (stereo not given in full), the Potency in assay [2] was 31.6 µM (active).
Still for that read-out and setting: then `COc1cc(C(C)=O)ccc1O[C@@H]1O[C@H](CO[C@@H]2O[C@@H](C)[C@H](O)[C@@H](O)[C@H]2O)[C@@H](O)[C@H](O)[C@H]1O`, with “inactive”; and `C[C@H]1[C@H](C)CC[C@]2(C(=O)O)CC[C@]3(C)C(=CC[C@@H]4[C@@]5(C)C[C@@H](O)[C@H](O)[C@@](C)(CO)[C@@H]5CC[C@]43C)[C@H]12`, with “inactive”.
Still for that read-out and setting: in the case of `COc1c(C)c(OCC=C(C)C)cc2c1C(=O)NC2=O` it was “inactive”; in that of `Oc1ccc([C@H]2COc3cc(O)ccc3C2)cc1`, “inactive”.
The same measure, in the same setting: then `C=CCc1ccc(O[C@@H]2O[C@H](CO)[C@@H](O)[C@H](O)[C@H]2O)c(OC)c1`, with 12.6 µM (active).
With `CC1(C)CCCC2(C)C1C(O)C=C(CO)C2(O)C(=O)O` (stereo not given), the Potency entry in assay [2] is “inactive”.
Consider `C[C@@H]1O[C@@H](O[C@H]2[C@H](O)[C@@H](O)[C@H](OC[C@H]3O[C@@H](OC(=O)[C@]45CCC(C)(C)C[C@H]4C4=CCC6[C@@]7(C)C[C@H](O)[C@H](O[C@@H]8O[C@H](CO)[C@@H](O)[C@H](O)[C@H]8O)[C@@](C)(C(=O)O)C7CC[C@@]6(C)[C@]4(C)CC5)[C@H](O[C@@H]4O[C@H](CO)[C@@H](O)[C@H](O)[C@H]4O)[C@@H](O)[C@@H]3O)O[C@@H]2CO)[C@H](O)[C@H](O)[C@H]1O` (stereo not given in full), for which the activity change, negative = inhibition in assay [2] is -27.3% [at 19.1 µM]; in assay [3] it was -5.11% [at 10.7 µM].
`OCc1ccccc1O[C@@H]1O[C@H](CO)[C@@H](O)[C@H](O)[C@H]1O`: the Potency entry in assay [2] and in assay [3] was “inactive” in each case.
For the compound `COc1cccc(-c2ccc([C@@H](Oc3cc(-c4ccc(C[C@H](N)C(=O)O)cc4)nc(N)n3)C(F)(F)F)cc2)c1`, the Potency in assay [2] is 22.4 µM (active).
Same read-out and setting: then `CC(=O)NC(C(=O)OC1CCC(C)(C)C2CC=C3C(=O)OCC3(O)C12C)C(C)C` (stereo not given), with “inactive”.
